In all, about 1,500 compounds went through this assay and about 430 (29%) were called active. A selection follows. Measured potencies and affinities stand elsewhere. A number with no mark means an inactive call. How the calls were made is not given here.
Assay: insulin secretion activators without glucose, dose response, counter-screen for glucose-dependent insulin secretion activators, cell-based, INS-1E, Gaussia luciferase, luminescence, cherry-pick (AID 977606);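 further: 0% = median of neutral control wells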
Conditions: INS-1E Gaussia luciferase insulin secretion, no glucose, 100% = twice neutral-control luminescence; series mostly up to 35 µM; activation: at the top concentration

Structure (SMILES) | activation
COc1ccc2c(c1)C(C)(Cc1ccc(C(=O)c3ccccc3)cc1)C(=O)N2 (configuration not stated) | -0.179%
Cc1ccc(/C=N/n2c(-c3cccnc3)n[nH]c2=S)s1 | -14.7%
O=C(O)c1ccc(/C=N/n2c(C3CCCCC3)n[nH]c2=S)cc1 | 5.52%
C[C@H]1[C@@H](c2ccccc2)Oc2c(Cl)cccc2S(=O)(=O)N1C | 7.53%
O=C(COc1ccccc1)N(Cc1cccc(F)c1)C1CCS(=O)(=O)C1 (configuration not stated) | 4.65%
Cc1cccc(NCc2ccccc2)c1 | -3.91%
Cc1ccc(NCc2cccc(B(O)O)c2)cc1 | -15.8%
Cc1cc(C)cc(Cn2c3ccc(NC(=S)NCc4ccccc4F)cc3c(=O)n2C)c1 | -29.4%
O=C(c1ccc2c(c1)OCO2)N1CCc2ccccc2C1 | -4.16%
O=C(CCN1CCOCC1)c1ccc(N2CCCCC2)cc1 | -5.22%
CC(C)Oc1ccc(C(=O)CCN2CCOCC2)cc1 | 2.3%
CC(=O)NC1C(=O)N(CCN2CCOCC2)c2ccc(Br)cc21 (configuration not stated) | -9.58%
CCCn1c2ccccc2c2cn[nH]c(=O)c21 | -1.74%
CC1CCC(NCCNC(=O)c2ccco2)CC1 (configuration not stated) | -8.27%
Cc1ccc(S(=O)(=O)Nc2nc(C)cc(NN)n2)cc1 | 7.55%
FC(F)(F)c1cc(-c2ccccc2)nc(-n2cc(Cl)cn2)n1 | 5.23%
Cn1c(=O)c2[nH]c(SCc3ccccn3)nc2n(C)c1=S | -18.9%
O=C(NCCN1CCN(C(=O)c2ccccc2Cl)CC1)C(=O)NCc1ccccc1 | 6.21%
CC(=O)Nc1nc(NCc2ccccc2Cl)n(-c2ccccc2)n1 | 6.24%

Structure (SMILES) | activation
CC(C)Nc1nc(Nc2ccc(C(N)=O)cc2)c2sccc2n1 | 39.4%
CCSc1nnc2ccc(-c3cccs3)nn12 | 2.37%
O=C(CCS(=O)(=O)c1ccc(Cl)cc1)Nc1ccc(N2CCOCC2)cc1 | 1.26%
COc1ccc(/C=C/c2nc(C#N)c(NCCN(C)C)o2)cc1OC | -17.3%
CCOC(=O)C1(C)CCCCN1C(=O)c1cccc(Cl)c1 (configuration not stated) | 5.65%
CCCCNC(=O)C1(C)CCN1C(=O)c1cc2ccccc2s1 (configuration not stated) | 9.86%
CCc1nc(N)nc2c1C(=O)CC(C)(C)C2 | 7.91%
CNc1ccc(-c2ccccc2OC)cn1 | -3.6%
COc1ccc(CCN2C(=O)CC(Cc3ccccc3)C2=O)cc1OC (configuration not stated) | -4.36%
CCOC(=O)c1c(S(=O)(=O)NCCc2ccc(OC)c(OC)c2)c(C)n(C)c1C | 3.38%
COc1ccc(-c2nc3cccc(C)n3c2NCc2ccco2)cc1OC | 12.7%
COc1ccc(CCNC(=O)CCn2c(=O)c3ccccc3n(CC(=O)NCC3CCCO3)c2=O)cc1OC (configuration not stated) | -5.57%
COc1ccc(-c2noc(CCC(=O)Nc3cccnc3)n2)cc1OC | -7.28%
Cc1cc(NS(=O)(=O)c2ccc(NC(=O)C(C)Oc3ccccc3Cl)cc2)no1 (configuration not stated) | -2.54%
CC1(C)CC(=O)C(C=NC2CC(C)(C)NC(C)(C)C2)=C(O)C1 | 6.48%
COCCNc1nc(NC(C)C)nc2ccsc12 | 26.7%
CCn1nnnc1NCc1ccc(OCc2c(F)cccc2Cl)c(OC)c1 | -2.98%
COCCN1Cc2cccc(C(=O)NCc3ccccc3OC)c2C1=O | -9.74%
COc1cc2ccc(C(C)=O)cc2cc1OC | 0.658%

Structure (SMILES) | activation
COc1ccc2ccc(=O)oc2c1CC=C(C)C | -9.17%
Cc1ccc(NC(=O)CN(C(=O)N2CCN(C)CC2)S(=O)(=O)c2ccc(C)cc2)cc1 | 14.7%
FC(F)(F)c1cc(CCN2CCNC[C@@H]2Cc2ccccc2)cc(C(F)(F)F)c1 | 1100%
NC(=O)C1CCN(C(=O)CCNS(=O)(=O)c2ccccc2F)CC1 | 2.4%
COc1ccccc1C(OC(=O)c1cccs1)C(=O)NCC1CCCO1 (configuration not stated) | -14.5%
CC(=O)Nc1cccc(-n2c(=O)n(Cc3ccccc3)c(=O)c3[nH]cnc32)c1 | -4.52%
O=C(c1cccs1)N(Cc1cccc(F)c1)C1CCS(=O)(=O)C1 (configuration not stated) | 0.85%
C/C(=N/Oc1nc(C)cc(C)n1)c1ccc(F)cc1 | -0.472%
C=CCn1c(O)c(N=NC(=O)CNC(=O)c2ccco2)c2ccccc21 | 1.45%
CC(C)COC(=O)N1C[C@H](O)C[C@H]1C(=O)Nc1ccc(Cl)cc1 | -11.9%
Cn1cc(C(=O)NCC(=O)Nc2ccccc2Br)cn1 | 5.93%
COc1ccc(CNC(=O)c2cnn3c(C(F)F)cc(C)nc23)cc1 | -10.7%
COc1ccccc1-c1cnc2c(Nc3cccc(OC(F)(F)C(F)F)c3)nccn12 | 7.41%
O=C1CC(NS(=O)(=O)c2cccs2)CN1c1cccc(F)c1 (configuration not stated) | -8.56%
CC1(C)Cc2c(cnn2-c2ccccc2)C(NC(=O)CCN2CCCC2=O)C1 (configuration not stated) | 14.1%
COc1ccc(C2CC(c3ccc(OC)c(OC)c3)=NN2C(=O)c2ccccc2)cc1 (configuration not stated) | -16.4%
COc1ccc(-c2cc(C(F)(F)F)n3nc(C(=O)O)cc3n2)cc1OC | -2.77%
Cc1ccccc1Cc1c(C)nc2c(C(=O)NCc3ccco3)cnn2c1C | -8.95%
Cn1nnnc1Sc1ncnc2scc(-c3ccc(F)cc3)c12 | 3.39%
